The source of these data is PubChem BioAssay AID614 (Sanford-Burnham Center for Chemical Genomics, 2007).

The inhibition is the change of the read-out against control, counted positive when it falls.

Hit rate of the full screen: of about 21,000 compounds, fewer than 10 were called active.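 The calls were made as follows: active = inhibition above 50% at the 20 µM single-dose screen; inactive = the rest.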 The list is a sample of the results.

For this experiment, the target named is Alkaline phosphatase, tissue-nonspecific isozyme (Homo sapiens) (UniProt P05186). Nature of the experiment: blockers of alkaline phosphatase TNAP activity – biochemical, colorimetric, phosphate release readout, primary screen (AID 614). As to conditions: purified TNAP, pNPP, malachite green phosphate absorbance; at 20 µM; hits give high values.
Alkaline phosphatase, tissue-nonspecific isozyme (Homo sapiens), sequence (P05186 whole entry, looked up): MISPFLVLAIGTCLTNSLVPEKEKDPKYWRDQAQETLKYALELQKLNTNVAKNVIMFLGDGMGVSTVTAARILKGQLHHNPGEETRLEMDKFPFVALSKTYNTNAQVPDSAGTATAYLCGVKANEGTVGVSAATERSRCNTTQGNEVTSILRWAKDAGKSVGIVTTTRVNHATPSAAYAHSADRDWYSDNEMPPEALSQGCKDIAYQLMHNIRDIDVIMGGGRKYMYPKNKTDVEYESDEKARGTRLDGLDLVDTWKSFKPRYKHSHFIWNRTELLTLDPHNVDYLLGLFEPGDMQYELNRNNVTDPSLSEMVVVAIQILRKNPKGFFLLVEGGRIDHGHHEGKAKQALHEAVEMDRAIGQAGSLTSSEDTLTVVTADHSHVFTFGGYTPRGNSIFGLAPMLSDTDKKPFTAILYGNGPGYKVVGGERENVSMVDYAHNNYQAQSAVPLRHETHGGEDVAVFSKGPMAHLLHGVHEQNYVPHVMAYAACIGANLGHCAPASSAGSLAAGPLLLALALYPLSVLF
On to `CCOC(=O)CC1=CC(=O)Nc2ccccc2N1`, for which the inhibition was 2.4% (inactive). With `Cc1cc(C)cc(OCc2nnc(SCC(=O)OC3CCCCC3)o2)c1` the figure was -4.5% (inactive); with `COC(=O)c1nc(NC(=O)c2ccc(Cl)cc2)n[nH]1`, 1.5% (inactive). With `CCC1SC2=NCCN2C1(O)c1ccc(Cl)cc1` (configuration not stated) the figure was 3.8% (inactive). Next, `CCSc1nc(=S)n(CC)c(C)c1C(C)=O`: 5.7% (inactive). Take `Cc1ccc2nc(NC3=NCN(CCc4ccccc4)CN3)nc(C)c2c1`: the inhibition was 10.4% (inactive).

As for `O=C(CN(c1ccc2c(c1)OCCO2)S(=O)(=O)c1ccccc1)Nc1ccc2c(c1)OCO2`, the inhibition is 5.3% (inactive). On to `O=S(=O)(NCC1CCCO1)c1ccc2ccccc2c1` (configuration not stated), for which the inhibition is 8.8% (inactive).

For the compound `CCn1c(SCC(=O)Nc2nc3ccc(OC)cc3s2)nnc1-c1ccoc1C`, the inhibition was 1.9% (inactive). Next, `CSCC[C@H](NC(=O)NCc1cccs1)C(=O)O`: -0.1% (inactive); `COC(=O)c1ccc(CSc2nncn2C)cc1`: 11% (inactive); `COc1cccc(N(CC(=O)Nc2cccc(F)c2)S(C)(=O)=O)c1`: 0.7% (inactive).

`CCOP1(=O)C=C(C(C)(C)C)OC1c1ccc(F)cc1` (configuration not stated): the inhibition was -0.2% (inactive). Next, `CCN1CCN(C(=O)c2ccccc2N(C)S(=O)(=O)c2ccc(C)cc2)CC1`: 11.4% (inactive); `Nn1c(SCC(=O)NC(=O)NC2CCCC2)nnc1-c1ccccc1F`: 15.5% (inactive). For the compound `CCCn1c(SCC(=O)c2ccc3c(c2)OCCO3)nnc1C(C)C`, the inhibition is 11.4% (inactive). Next, `O=C(Nc1cccc2c1CCCC2)C1CCN(C(=O)NC2CCCCC2)CC1`: 15.2% (inactive); `COc1ccc2c(c1)C(C)=CC(C)(C)N2C(=O)CNCc1ccc2c(c1)OCO2`: 6.2% (inactive). With `COc1ccc(NS(=O)(=O)c2ccc(NC(=O)C(C)(C(F)(F)F)C(F)(F)F)cc2)nn1` the figure was 3.4% (inactive).

Consider `Cc1ccc(C(=O)CS(C)(=O)=O)cc1`, for which the inhibition was -1.2% (inactive).

For `Clc1ccc(CSc2nnc([C@@H]3CCCN3)o2)cc1`, the inhibition was 13% (inactive). Take `COC(=O)C1C(=O)CC(C)(O)C(C(=O)OC)C1c1ccc2c(c1)OCO2` (configuration not stated): the inhibition was 9.9% (inactive).

As to `CN(C)Cc1c(C#N)c2ccccc2n1C`, the inhibition was -22.9% (inactive). Turning to `C=CCn1c(CC(=O)Nc2cccc(OC)c2)nnc1SCC(=O)NC1CCCCC1`, the inhibition is -6.2% (inactive). Next, `Cc1cc(Br)ccc1NC(=O)C1CCCO1` (configuration not stated): 0% (inactive); `Cc1ccc(C(=O)CSc2nc3ccccc3c(=O)n2N)o1`: 6% (inactive). Next, `CCCCC(CCC(=O)Nc1ccc(C(=O)OCC)cc1)C(=O)O` (configuration not stated): 6% (inactive).

Turning to `Fc1cnc(N2CCOCC2)nc1NCc1ccccc1`, the inhibition is -0.4% (inactive). Take `CCOC(=O)CN(C(=O)CN1CCOCC1)c1ccc(Br)cc1`: the inhibition was -1.5% (inactive). Regarding `O=C(O)COc1nsnc1N1CCOCC1`, the inhibition is 10.4% (inactive). Turning to `O=C1CCC(C(=O)Nc2ccc(OC(F)F)cc2)N1` (configuration not stated), the inhibition was 21.3% (inactive). With `Cc1cccc(Cn2c(N3CCN(c4ccccc4)CC3)nc3c2c(=O)n(C)c(=O)n3C)c1` the figure was 8.8% (inactive). With `O=C1CC(N2CCN(C(c3ccccc3)c3ccccc3)CC2)C(=O)N1` (configuration not stated) the figure was 7.9% (inactive). As for `COC(=O)c1ccc(N(CC(=O)NC2CCCC2)C(=O)CNC(=O)c2ccco2)cc1`, the inhibition was 0% (inactive). Turning to `Cc1ccc(C)c(NC(=O)C2CCCN2C(=O)OC(C)(C)C)c1` (configuration not stated), the inhibition is -3.4% (inactive). With `O=C(NCc1ccc(Cl)cc1)c1cc2c(nc3sccn32)s1` the figure was 12.4% (inactive). `CN(C)CCCNc1c2c(c(C#N)c3nc4ccccc4n13)CCC2`: the inhibition was 0% (inactive). Next, `Cc1c(C(=O)OCc2cc(=O)n3cc(Br)ccc3n2)oc2ccccc12`: -2.2% (inactive); `Cc1ccc(Oc2ccc(N)cc2)cc1`: 15% (inactive). With `Cc1cc(N2CCCC2)n2nc(C)c(-c3ccccc3)c2n1` the figure was 8.2% (inactive); with `CC(C)C1Cc2c(sc3c2c(=O)n(-c2ccccc2)c2nncn32)CO1` (configuration not stated), 10.1% (inactive); with `COC(=O)c1cc(OC)c(OC)cc1NC(=O)C1CCCO1` (configuration not stated), 6% (inactive). On to `CC(=O)N1CCN(C(=O)Nc2cccc(C(F)(F)F)c2)CC1`, for which the inhibition is -0.7% (inactive).

Take `CCCC(=O)Nc1ccc2c(c1)nc1n2CCSC1`: the inhibition is 3.5% (inactive). Regarding `O=C(CSc1nnc(-c2ccoc2)o1)N1CCOCC1`, the inhibition is -1.3% (inactive).

In the case of `c1cnc(NC2C3CC4CC(C3)CC2C4)nc1` (configuration not stated), the inhibition was 3.8% (inactive). With `N#CC(C(N)=O)=C1CCC2(CC1)OCCCCO2` the figure was 13.2% (inactive); with `Cc1ccc(S(=O)(=O)N2CCC(N3CCCCCC3)CC2)cc1`, 7% (inactive). Consider `COc1ccc(-c2nnc(SCC(=O)c3ccco3)n2-c2ccccc2)cc1`, for which the inhibition was 2.3% (inactive). For `O=C(c1cccc(S(=O)(=O)N2CCOCC2)c1)N1CCOCC1`, the inhibition is 6.8% (inactive). Next, `CCc1ccc(N2CC(C(=O)NC3=NCCS3)CC2=O)cc1` (configuration not stated): -4.1% (inactive); `COC(=O)[C@H](Cc1ccccc1)NC(=O)N1CC(C)OC(C)C1` (some centres not stated): 6.7% (inactive). For the compound `CC(C)OCCCNc1nc2c(c(=O)n(Cc3ccccc3F)c(=O)n2C)n1C`, the inhibition is 11.4% (inactive). With `N#Cc1c2c(c(-c3ccccc3)[nH]c1=O)CCCC2` the figure was 9.6% (inactive); with `Cc1ccc(C(C(=O)NC2CCCC2)N(Cc2ccco2)C(=O)CCC(=O)Nc2ccccn2)cc1` (configuration not stated), 7.3% (inactive); with `COc1c(O)cccc1-c1nnn(CCC(=O)OCC(=O)c2ccccc2)n1`, 2.2% (inactive). Turning to `O=C(O)c1cscn1`, the inhibition is 4.2% (inactive). For `O=C(CSc1nnc(-c2ccccn2)n1-c1ccccc1)Nc1ccc2c(c1)OCO2`, the inhibition is 3.6% (inactive). With `COc1ccc(C(=O)Nc2ccc(S(=O)(=O)Nc3onc(C)c3C)cc2)cc1OC` the figure was 0.4% (inactive); with `CCOC(=O)C1=C(C)NC(=O)N(C(C)=O)C1c1ccc(Cl)cc1` (configuration not stated), 10% (inactive). On to `O=C(NCCSc1ccccc1)c1ccco1`, for which the inhibition is 13.2% (inactive). In the case of `CCc1nc2ccccc2n(CCOCCOCCn2c(=O)c(CC)nc3ccccc32)c1=O`, the inhibition is 8.8% (inactive). Regarding `COc1cccc(N(CC(=O)Nc2cccc(N(C)S(C)(=O)=O)c2)S(C)(=O)=O)c1`, the inhibition is 0% (inactive). As to `CS(=O)(=O)N1CCN(C(=O)c2cc3ccccc3oc2=O)CC1`, the inhibition is 11.1% (inactive).

On to `COc1ccc(CNC(=O)c2c(C)cc(=O)oc2C)cc1OC`, for which the inhibition was 11.6% (inactive). Next, `COc1ccc(-n2c(SCC(=O)OC(C)C)nnc2-c2ccccn2)cc1`: 7.8% (inactive); `CCN(CC)S(=O)(=O)c1cccc(C(=O)Nc2ccccc2)c1`: 3.8% (inactive). `Cc1cc(C)nc(SCc2nnc(SCC(=O)OC3CCCCC3)o2)n1`: the inhibition is 2.9% (inactive).

Regarding `CNC(=O)c1nnn(-c2ccccc2)c1C(=O)NC`, the inhibition is 6.4% (inactive).

`COC(=O)c1ccc(NC(=O)CSc2nnc(CNc3ccc(OC)cc3)n2C)cc1`: the inhibition was -7.8% (inactive). With `CCc1nc2oc3ccccc3c(=O)c2c(=O)n1Cc1ccc(OC)cc1` the figure was 6.6% (inactive).

For the compound `CCOC(=O)c1cc2cc(C)ccc2[nH]1`, the inhibition is -8.6% (inactive).
